Source: PubChem BioAssay (NCATS)

Legend:
[1] = qHTS profiling of the MIPE4 collection as inhibitors of Plasmodium falciparum (3D7) proliferation (AID 743344);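 further: scaled between DMSO vehicle wells and 0.29 µM artemisinin as full inhibition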; conditions: P. falciparum 3D7 in erythrocytes, SYBR Green DNA fluorescence, 72 h; at 28.5 µM unless noted
Procedure, shortened: (§1)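 Parasite DNA was quantified by SYBR Green I fluorescence (ex 485, em 535 nm) after overnight lysis in saponin/Triton buffer at room temperature. Cultures at 0.3% parasitemia and 2.5% hematocrit were first exposed to compound for 72 h at 37 C; signals were normalised to artemisinin (0.29 uM) and vehicle wells.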

[2] = qHTS profiling of the MIPE4 collection as inhibitors of Plasmodium falciparum (DD2) proliferation (AID 743345); conditions: P. falciparum Dd2 in erythrocytes, SYBR Green DNA, 72 h; at 28.5 µM unless noted
Procedure, shortened: as §1

[3] = qHTS profiling of the MIPE4 collection as inhibitors of Plasmodium falciparum (DD2) proliferation (Rep 2) (AID 743346); conditions: P. falciparum Dd2 in erythrocytes, SYBR Green DNA, 72 h; at 28.5 µM unless noted
Procedure, shortened: as §1

| Compound | parasite growth, % of DMSO control [1] | parasite growth remaining, % of DMSO control (lower = more inhibition) [2] | parasite growth, % of control (lower = inhibition) [3] |
| --- | --- | --- | --- |
| CCCCCCCCCCCCc1ccc(S(=O)(=O)Nc2nncs2)cc1 | 79.3% | 92.3% | 80.6% |
| COc1cc(OC)cc(-c2ccc3ncc4ccc(=O)n(-c5ccc(N6CCNCC6)c(C(F)(F)F)c5)c4c3c2)c1 | 5.19% | 5.58% | 18.6% |
| COc1ccnc2[nH]cc(C(=O)C(=O)N3CCN(C(=O)c4ccccc4)C[C@@H]3C)c12 | 81% | 98% | 86.4% |
| O=C(Nc1cc2cc[nH]c2cn1)c1ccccc1 | 76.5% | 88% | 39.2% |
| CCC(C=C[C@@H]1OC(=O)C=C[C@H]1C)=C[C@H](C)CC=CC(C)=C[C@@H](C)C(=O)[C@@H](C)[C@H](O)[C@@H](C)CC(C)=CC(=O)O | 402% [at 1.06 µM] | 97.4% [at 1.06 µM] | 106% [at 1.06 µM] |
| CC(C)N1[N]C(=C2C=c3cc(O)ccc3=N2)c2c(N)ncnc21 | 9.52% | 13.1% | 10.7% |
| COC(=O)[C@@H]1CC2=CC(=O)CC[C@]2(C)[C@@]23O[C@@H]2C[C@@]2(C)[C@H](CC[C@@]24CCC(=O)O4)[C@@H]13 | 74.7% | 87.1% | 61.4% |
| Cn1cnc2c(F)c(Nc3ccc(Br)cc3F)c(C(=O)NOCCO)cc21 | 86.6% | 88% | 76.8% |
| CC(C)(O)Cn1c(NC(=O)c2ccc(-c3cn[nH]c3)s2)nc2cc(CN3CCOCC3)ccc21 | 6.03% | 7.56% | 9.94% |
| CCOC(=O)N1CCN([N+]([O-])=NOc2ccc([N+](=O)[O-])cc2[N+](=O)[O-])CC1 | 67.7% | 83% | 70.7% |
| CCn1c(=O)c2c(nc(C=Cc3ccc(OC)c(OC)c3)n2C)n(CC)c1=O | 37.9% | 83.4% | 34.2% |
| CC(C)(C)[C@H](NC(=O)c1ccc(N)c(Cl)c1)C(=O)N1CCC[C@@H]1C(=O)N[C@H](C#N)CC(=O)O | 160% [at 3.19 µM] | 110% [at 3.19 µM] | 108% [at 3.19 µM] |
| Cc1ccc([N+](=O)[O-])cc1S(=O)(=O)N(C)N=Cc1cnc2ccc(Br)cn12 | 5.89% | 11.3% | 20.1% |
| CS[C@H]1SC[C@@H]2C(=O)N(C)[C@H](C(C)C)C(=O)OC[C@H](NC(=O)c3cnc4ccccc4n3)C(=O)N[C@H](C)C(=O)N(C)[C@@H]1C(=O)N(C)[C@H](C(C)C)C(=O)OC[C@H](NC(=O)c1cnc3ccccc3n1)C(=O)N[C@H](C)C(=O)N2C | 7.68% | 5.94% | 7.64% |
| CN(C)CC[C@H](c1ccc(Cl)cc1)c1ccccn1 | 94.7% | 57% | 36.2% |
| COc1cc(OC)c(NC(=O)Nc2cc(C)on2)cc1Cl | 69.1% | 100% | 54.6% |
| C#C[C@]1(O)CC[C@@H]2[C@@H]3CCc4cc(O)ccc4[C@H]3CC[C@@]21C | 75.9% | 90.7% | 54.7% |
| CC(C=CC(=O)NO)=C[C@@H](C)C(=O)c1ccc(N(C)C)cc1 | 5.14% | 7.38% | 9.43% |
| CCS(=O)(=O)Nc1ccc2[nH]c(O)c(C(=Nc3ccc(CN4CCCCC4)cc3)c3ccccc3)c2c1 | 6.54% | 7.14% | 13.8% |
| CC(C)(O)[C@H]1CC[C@@](C)([C@H]2[C@@H](O)C[C@@]3(C)[C@@H]4C[C@H](O[C@@H]5O[C@H](CO)[C@@H](O)[C@H](O)[C@@H]5O)[C@H]5C(C)(C)[C@@H](O[C@@H]6OC[C@@H](O)[C@H](O)[C@@H]6O)CC[C@@]56C[C@@]46CC[C@]23C)O1 | 90.6% | 135% | 89.1% |
| CC(C)C[C@H](NC(=O)[C@@H](NC(=O)c1cccc(-c2ccccc2)n1)[C@@H](C)O)B(O)O | 4.97% | 8.79% | 7.67% |
| C[C@H]1O[C@H](O[C@H]2[C@H](O)[C@@H](O)[C@@H](O[C@H]3[C@H](O)[C@@H](O)C(O)O[C@H]3CO)O[C@H]2CO)[C@H](O)[C@@H](O)[C@H]1N[C@H]1C=C(CO)[C@@H](O)[C@H](O)[C@@H]1O (stereo not given in full) | 92.3% | 127% | 88.4% |
| Oc1ccc(-c2ccc(-c3cc(Nc4cccc(CNC5CC5)c4)n[nH]3)cc2)c(O)c1 | 9.07% | 13.4% | 20% |
| O=C(C=CC#Cc1cccc(NS(=O)(=O)c2ccccc2)c1)NO | 5.45% | 7.17% | 8.22% |
| Cn1cc(C[C@@H](N)C(=O)O)c2ccccc21 | 103% [at 9.64 µM] | 82.7% [at 9.64 µM] | 107% [at 9.64 µM] |
